Screening results as filed in PubChem.
CYP2C9 inhib – blockers of cytochrome P450 2C9 activity – biochemical, luminescence, ADME assay, primary screen; P11712; CYP2C9 Supersomes, luciferin-H conversion; inhibition, % at 5 µM; 96,000 tested, 20% active;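 active = blocking of liver enzyme CYP2C9 beyond about 50% at 5 µM, limit read from the data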
Target sequence (P11712 whole entry, looked up): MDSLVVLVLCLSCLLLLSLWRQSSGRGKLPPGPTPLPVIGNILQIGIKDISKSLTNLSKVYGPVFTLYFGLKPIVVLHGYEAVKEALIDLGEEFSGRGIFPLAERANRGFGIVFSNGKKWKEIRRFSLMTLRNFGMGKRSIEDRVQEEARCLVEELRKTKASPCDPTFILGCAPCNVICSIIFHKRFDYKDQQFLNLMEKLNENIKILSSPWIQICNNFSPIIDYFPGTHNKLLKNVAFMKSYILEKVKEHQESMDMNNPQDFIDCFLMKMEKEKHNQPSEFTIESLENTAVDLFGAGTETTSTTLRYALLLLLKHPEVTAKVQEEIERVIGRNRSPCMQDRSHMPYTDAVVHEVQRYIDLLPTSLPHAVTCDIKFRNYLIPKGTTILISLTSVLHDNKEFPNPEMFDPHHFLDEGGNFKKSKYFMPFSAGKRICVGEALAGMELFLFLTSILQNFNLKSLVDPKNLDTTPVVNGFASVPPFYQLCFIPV
PostGolgi yeast – phenotypic screen on post-Golgi transport, primary screen. post-Golgi transport phenotypic cell assay. inhibition, % at 10 µM. AID 739, 2007. 98,000 tested, 0.9% active;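 also: yeast cells grown in 1536-well plates; yeast grown about 18 h at 30C before absorbance read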
PostGolgi ctrl – growth inhibition of yeast control strain, primary screen, counter-screen for post-Golgi transport modulator project | 98,000 tested, 5% active | efflux-deficient yeast background strain, growth absorbance A615, 16 h | inhibition, % at 10 µM
CYP2C19 inh – blockers of cytochrome P450 2C19 activity – biochemical, luminescence, ADME assay, primary screen. P33261. CYP2C19 Supersomes, luciferin-H EGE luminescence, 30 min. inhibition, % at 5 µM. 96,000 tested, 21% active;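 active = CYP2C19 inhibition above a set limit at 5 µM in the primary screen, cut at about 50% in these data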
CYP2C19 activ – human CYP2C19 activators, primary screen, biochemical, luminescence; 96,000 tested, under 10 active; AID 1025, 2008; recombinant CYP2C19, luciferin-H EGE luminescence; active compounds read high; 0 = fully inhibited enzyme, 1 = untreated enzyme; Cytochrome P450 2C19 (Homo sapiens), P33261; activation factor at 5 µM;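 active = activation factor of at least 2 at 5 µM in the primary screen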
CYP2C9 activ – human CYP2C9 activators, primary screen, biochemical, luminescence; 96,000 tested, 1.4% active; activation factor at 5 µM; recombinant CYP2C9, luciferin-H conversion; active compounds read high; factor 1 = untreated enzyme, 0 = blocked; Cytochrome P450 2C9 (Homo sapiens), P11712;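 active = activation factor of 2 or more for CYP2C9 at a 5 µM dose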
Each line names hits and unclear results; the compound was inactive in the other large screens. In the library only some 32% were active in any assay of this set; here they are far more common. Rule as the data show it, unless noted: active = inhibition above about 30%; inactive = the rest.

COc1ccc(CCNC(=O)Cc2cc(OCc3ccccc3)c(OC)cc2[N+](=O)[O-])cc1OC	CYP2C9 inhib 55
COc1cccc(-c2nn(-c3ccccc3)cc2/C=C\C(=O)c2cccs2)c1	CYP2C9 inhib 58
C[C@H](NC(=O)c1ccco1)C(=O)Nc1ccc(S(=O)(=O)N2CCCC2)cc1	none
CCOC(=O)c1c(C(C)(C)C)oc2ccc(O)cc12	PostGolgi ctrl 52.4
O=C(CN1C(=O)CSc2ccccc21)NCCC1=CCCCC1	none
Cc1ccc(S(=O)(=O)NCCC(=O)NCc2ccccc2)cc1	none
CC(C)NS(=O)(=O)c1ccc2c(c1)oc(=O)n2C	none (no result: CYP2C9 inhib, CYP2C19 inh, CYP2C19 activ, CYP2C9 activ)
COc1cccc(N(C(=O)Cn2nnc(-c3cccs3)n2)C(C(=O)NC(C)C)c2ccc(C)o2)c1 (configuration not stated)	none
Cc1nc(C2CC(=O)OC23CCCCC3)cs1 (configuration not stated)	CYP2C19 inh 78.0 (no result: PostGolgi yeast, PostGolgi ctrl)
CC1Cc2nc(SCC(N)=O)n(C)c(=O)c2S1 (configuration not stated)	none
CC(C)C[C@H](N)c1nnc(S(=O)(=O)Cc2ccc(F)cc2)o1	none
ONC(=Nc1ccc(Cl)cc1)c1ccccc1	CYP2C19 inh 91.2
CCC(=O)Nc1ccc(Oc2ccc3c(c2)C(=O)N(c2ccc(O)cc2)C3=O)cc1	CYP2C19 inh 77
Fc1ccccc1N1CCN(c2cnc3ccccc3n2)CC1	none
COc1ccc(NC(=O)c2cc3c(s2)CCC3)cc1S(=O)(=O)N1CCOCC1	none
CN=C1SC(CC(=O)Nc2cc(Cl)ccc2Cl)C(=O)N1C (configuration not stated)	CYP2C19 inh 59.8
O=C(CCN1C(=O)COc2ccccc21)NCCN1CCc2ccccc2C1	none
O=C(Nc1cccc(Cl)c1Cl)c1ccc(-c2ccccc2)cc1	none
COc1ccccc1-c1nc(S(=O)(=O)c2ccc(Cl)cc2)c(N(C)C)o1	none
CN(CC(=O)Nc1cccc2c1CCCC2)S(=O)(=O)c1ccccc1	CYP2C9 activ 2.3
COc1ccc(Cn2nnnc2C(c2cccs2)N2CCN(c3ccc([N+](=O)[O-])cc3)CC2)cc1 (configuration not stated)	CYP2C9 inhib 73.2, CYP2C19 inh 62.6
Cc1ccc(-n2nc(C(=O)NCc3ccc(C)o3)c3c4ccccc4n(C)c3c2=O)cc1	none
C=CCN1CCN(C(c2ccc(OC)c(OC)c2)c2nnnn2C(C)(C)C)CC1 (configuration not stated)	none
CCOC(=O)c1ccc(Cn2cnc3ccccc3c2=O)cc1	CYP2C9 inhib 54.7, CYP2C19 inh 61.5
O=C(CCSc1ccccc1)Nc1ncccn1	none
Cc1ccc(C(=O)NNC(=S)Nc2cccc(Cl)c2Cl)cc1[N+](=O)[O-]	CYP2C9 inhib 76 (no result: PostGolgi yeast)
CCc1nc(C)c(C#N)c2cc(OC)c(OC)cc12	none
Cn1c(SCC(=O)n2c3c(c4ccccc42)CCCC3)nnc1-c1ccccc1	PostGolgi ctrl 33.8, CYP2C19 inh 69.3, CYP2C9 activ 2
Cc1sc(-n2c(C)cc(/C=N/n3cnnc3)c2C)c(C#N)c1C	CYP2C9 inhib 82.9, CYP2C19 inh 89.4
N#Cc1c(-c2ccccc2)cc(-c2ccccc2)nc1SCc1nnc(-c2ccccc2)o1	CYP2C9 inhib 70
CCOC(=O)CSc1n[nH]c(NC(=O)c2ccc(F)cc2)n1	CYP2C19 inh 53
CCOC(=O)c1ccccc1NC(=O)c1cccc(F)c1	none
CC(c1nnc(Sc2nnnn2-c2ccccc2)n1-c1ccc(F)cc1)N(C)C (configuration not stated)	none
O=C(NC1CCCCC1)C(c1ccncc1)N(C(=O)Cn1nnc(-c2cccs2)n1)C1CCCC1 (configuration not stated)	none (no result: CYP2C9 inhib, CYP2C19 inh, CYP2C19 activ, CYP2C9 activ)
Cc1ccc(/C=C2/CCc3c([nH]c4ccccc34)C2=O)cc1	CYP2C19 inh 63
COC(=O)[C@H](C)NC(=O)Nc1cc(Cl)ccc1C	none
CC(=O)Nc1c(C)nn(-c2ccc(C)c(C)c2)c1C	none
CCOC(=O)CN1CCc2c(C)nc3c(-c4ccc(OC)c(OC)c4)cnn3c21	none
COC(=O)c1nc(-c2ccc(C)cc2)oc1N(C)C	CYP2C9 activ 2.4
